Screens (PubChem)
TDP1 inh: qHTS Assay for Inhibitors of Tyrosyl-DNA Phosphodiesterase (TDP1). Tyrosyl-DNA phosphodiesterase 1 (Homo sapiens), Q9NUW8. recombinant TDP1, AlphaScreen DNA substrate cleavage. Potency, µM (top dose mostly 130 µM), for the others: at the highest dose activity change, negative = inhibition, most hits filed as inhibitors. hit rate 0.28% among 350,000. AID 485290, 2010; also: potency is read from the fitted curve at half-maximal effect; % is scaled to controls: 0 for no effect and ±100 for the full control effect; nearly all actives have a fitted effect of over 40% in size
Target sequence (Q9NUW8 whole entry, looked up): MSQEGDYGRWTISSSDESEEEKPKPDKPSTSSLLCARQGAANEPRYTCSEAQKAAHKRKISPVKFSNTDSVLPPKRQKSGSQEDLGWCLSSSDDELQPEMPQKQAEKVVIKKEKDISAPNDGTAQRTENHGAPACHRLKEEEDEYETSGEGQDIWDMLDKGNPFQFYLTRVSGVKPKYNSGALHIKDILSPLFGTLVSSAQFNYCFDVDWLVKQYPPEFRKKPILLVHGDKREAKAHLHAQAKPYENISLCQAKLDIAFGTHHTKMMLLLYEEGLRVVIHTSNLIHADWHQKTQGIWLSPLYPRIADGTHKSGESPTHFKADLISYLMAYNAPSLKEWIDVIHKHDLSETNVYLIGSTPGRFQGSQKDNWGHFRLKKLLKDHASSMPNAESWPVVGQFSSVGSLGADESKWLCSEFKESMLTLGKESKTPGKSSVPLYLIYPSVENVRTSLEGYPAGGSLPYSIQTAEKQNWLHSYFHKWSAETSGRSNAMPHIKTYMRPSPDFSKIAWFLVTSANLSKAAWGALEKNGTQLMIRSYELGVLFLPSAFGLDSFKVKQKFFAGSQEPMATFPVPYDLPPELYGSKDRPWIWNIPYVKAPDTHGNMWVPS
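Recombinant E. coli-expressed Tdp1 (1 nM) preincubated with compound 15 min at RT, then 5'-biotin/3'-phosphotyrosine-FITC DNA substrate (15 nM) added for 5 min. AlphaScreen beads (10 ug/ml) added, 10 min RT; tyrosine-FITC cleavage read as signal loss.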
BLM helicase inh: qHTS Assay for Inhibitors of Bloom's syndrome helicase (BLM) | hit rate 0.2% among 350,000 | RecQ-like DNA helicase BLM (Homo sapiens), P54132 | recombinant BLM DNA unwinding, fluorescence dequenching | Potency, µM (top dose mostly 56.1 µM), for inactives: at the top dose activity change, negative = inhibition, most hits filed as inhibitors;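 also: potency is read from the fitted curve at half-maximal effect; plate controls were vehicle for no effect and no enzyme for full effect; nearly all actives have a fitted effect of over 35% in size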
APE1 inh: qHTS Assay for Inhibitors of the Human Apurinic/apyrimidinic Endonuclease 1 (APE1) | DNA repair nuclease/redox regulator APEX1 (Homo sapiens), P27695 | recombinant APE1, TAMRA/BHQ-2 abasic DNA cleavage fluorescence | Potency, µM (series often up to 65.8 µM), inactives show top-dose activity change, negative = inhibition, hits mostly inhibitors | hit rate 0.35% among 350,000 | AID 2517, 2012;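 also: potency is read from the fitted curve at half-maximal effect; plate controls were vehicle for no effect and reference inhibitor for full effect; nearly all actives have a fitted effect of over 55% in size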
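Compound pre-exposure to 0.75 nM APE1, 15 min at ambient temperature. Reaction initiated with 50 nM TAMRA/BHQ-2 THF substrate, read immediately in kinetic mode, 525 nm excitation, 598 nm emission.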
GCN5L2 inh-1: qHTS Assay for Inhibitors of GCN5L2; Histone acetyltransferase KAT2A (Homo sapiens), Q92830; GCN5L2 HAT assay, ThioGlo1 CoA-SH fluorescence; Potency, µM (series often up to 58.9 µM), for the others: at the highest dose activity change, negative = inhibition, usual class: inhibitors; hit rate 0.21% among 390,000; AID 504327, 2011; also: potency is read from the fitted curve at half-maximal effect; % is scaled to controls: 0 for no effect and ±100 for the full control effect
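Titration-based screen in which CoA formation is detected via maleimide probe ThioGlo1 (50uM) turning fluorescent on thiol reaction; substrates H3(1-25) 75uM and acetyl-CoA 70uM, GCN5L2 20nM, 20 min incubation at room temperature.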
RECQ1 helicase: qHTS Assay for Inhibitors of RecQ-Like Dna Helicase 1 (RECQ1). ATP-dependent DNA helicase Q1 (Homo sapiens), P46063. RECQ1 DNA unwinding, red fluorescence kinetic read. Potency, µM (titrated, usually from 57.3 µM), without a hit: top-dose activity, negative = inhibition, usual class: inhibitors. hit rate 0.54% among 240,000;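 also: potency is read from the fitted curve at half-maximal effect; plate controls were vehicle for no effect and no enzyme for full effect; nearly all actives have a fitted effect of over 30% in size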
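RECQ1T1 50 nM; forked duplex (20 bp + 30-nt ss tails) 200 nM, ATP 2 mM final; pH 8.0, 2 mM MgCl2, 2.5 ug/ml poly(dI-dC); 15 min compound preincubation; discontinuous kinetic read over 2 h at RT.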
LMNA splice mod: qHTS Assay for Modulators of Lamin A Splicing | Potency, µM (top dose mostly 46.1 µM), without a hit: at the top dose ratio change, negative = inhibition, most hits filed as inhibitors | HeLa LMNA splicing GFP/RFP minigene ratio, 48 h | AID 1487, 2009 | hit rate 0.01% among 200,000; active = well fitted inhibition curve with a large enough effect in the signal ratio, with a control signal flat, not every such curve was filed as active; inconclusive = small, poorly fitted or top-dose-only effect, or effect the other way, or a change in a side signal; the % refers to the signal ratio; also: potency is read from the fitted curve at half-maximal effect; % is scaled to controls: 0 for no effect and ±100 for the full control effect
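S3 HeLa cells stably expressing lamin A-EGFP splicing minigene plus DsRed2, 600 cells/well, 48 h compound exposure at 37C. Laser-scanning cytometry; analysed as GFP (500-530 nm)/RFP (575-640 nm) total intensity ratio; 0.5% DMSO vehicle.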
GCN5L2 inh-2: qHTS Assay for Inhibitors of GCN5L2: Hit confirmation | shares compounds with GCN5L2 inh-1 | GCN5L2 HAT, ThioGlo1 CoA fluorescence, 20 min | Potency, µM, actives largely listed as inhibitors | hit rate 70% among 140 | AID 588347, 2011
* = called active by the depositor; [ ] = remark or other dose. In the library only some 0.9% were active in any assay of this set; here they are far more common. Unless noted, calls follow the shape of the dose curve; as a rule, active = well fitted curve in the direction sought with a large enough effect; inconclusive = small, poorly fitted or top-dose-only effect, or another doubt; inactive = no such curve, though single readings can be large; an effect the other way counts as inactive or inconclusive.

What do the screens show for `Cc1ccc(S(=O)(=O)NC(C(=O)Oc2ccc3c(C(F)(F)F)cc(=O)oc3c2)c2ccccc2)cc1` (configuration not stated)?
TDP1 inh: 14%; BLM helicase inh: -7%; APE1 inh: 6%; GCN5L2 inh-1: inconclusive; RECQ1 helicase: 0%; LMNA splice mod: inconclusive; GCN5L2 inh-2: inconclusive

What do the screens show for `Brc1ccc(C2=Nc3cccc4cccc(c34)N2)o1`?
TDP1 inh: 3%; BLM helicase inh: -7%; APE1 inh: 2%; GCN5L2 inh-1: -2%; RECQ1 helicase: inactive; LMNA splice mod: -5%

What do the screens show for `COc1ccc(OC)c(C2=Nn3c(nnc3-c3cccc(OC)c3OC)SC2)c1`?
TDP1 inh: 10%; BLM helicase inh: 2%; APE1 inh: -7%; RECQ1 helicase: 12%

What do the screens show for `C[C@H](NC(=O)[C@@H](N)Cc1ccc(O)cc1)C(=O)NCC(=O)N[C@H]1CSSC[C@@H](C(=O)O)NC(=O)[C@H](CO)NC(=O)[C@H]([C@@H](C)O)NC(=O)[C@H](Cc2ccccc2)NC(=O)[C@H]([C@@H](C)O)NC(=O)[C@H](CCCCN)NC(=O)[C@@H](Cc2c[nH]c3ccccc23)NC(=O)[C@H](Cc2ccccc2)NC(=O)[C@H](Cc2ccccc2)NC(=O)[C@H](CC(N)=O)NC(=O)[C@H](CCCCN)NC1=O`?
TDP1 inh: 9%; BLM helicase inh: 1%; APE1 inh: 0%; GCN5L2 inh-1: -11%; RECQ1 helicase: -6%

Results for C/C=C/C=C/C(=O)N1CC2(CC(c3cccc(NC(=O)/C=C/C)c3)=NO2)C[C@@H]1C(N)=O (some centres not stated) ?
TDP1 inh: -2%; BLM helicase inh: 0%; APE1 inh: 1%; GCN5L2 inh-1: -2%; RECQ1 helicase: inactive

How did CN(C)C(=O)NC1CCCCCCC1 do in these assays?
TDP1 inh: 2%; BLM helicase inh: 3%; APE1 inh: -3%; GCN5L2 inh-1: -6%; RECQ1 helicase: -8%

How did CC(=O)Nc1ccccc1OC1=N[S+](=O)([O-])c2ccccc21 do in these assays?
TDP1 inh: 0%

What do the screens show for `O=C(CS(=O)(=O)c1cccc2nsnc12)N1CCN(c2cccc(C(F)(F)F)c2)CC1`?
TDP1 inh: 0%; BLM helicase inh: -1%; GCN5L2 inh-1: -1%; LMNA splice mod: inconclusive

What do the screens show for `CC(C)(C)n1ncc2c(=O)n(Cc3ccc(F)cc3F)cnc21`?
APE1 inh: -2%

How did CCc1ccc([C@@H]2CC=C(C(=O)O)[C@H](c3ccc(C(C)(C)C)cc3)N2S(=O)(=O)c2ccc(C)cc2)cc1 do in these assays?
TDP1 inh: -8%; APE1 inh: 3%; GCN5L2 inh-1: 18µM*; GCN5L2 inh-2: 18*

How did O=C(COc1ccc(Br)cc1Cl)c1ccc[nH]1 do in these assays?
TDP1 inh: 1%; BLM helicase inh: -16%; APE1 inh: 0%; GCN5L2 inh-1: -9%; RECQ1 helicase: inactive

Results for Cc1c(Br)c(=O)oc2c(Br)c(O)ccc12 ?
TDP1 inh: -3%; BLM helicase inh: 9%; APE1 inh: inconclusive; GCN5L2 inh-1: inconclusive; RECQ1 helicase: 2%; LMNA splice mod: inconclusive

Results for CCOC(=O)c1ccc(N2C(=O)c3n[nH]c(-c4ccco4)c3C2c2ccc(C)cc2)cc1 (configuration not stated) ?
TDP1 inh: 7%; BLM helicase inh: -17%; GCN5L2 inh-1: -14%

How did NC(=S)NCCCC(N)C(=O)O (configuration not stated) do in these assays?
TDP1 inh: -6%[56.1 µM]; APE1 inh: -3%; RECQ1 helicase: inactive; LMNA splice mod: 7%

Results for CNC(=O)NC(=O)C(C)OC(=O)c1c2c(nc3ccccc13)/C(=C/c1cccs1)CC2 (configuration not stated) ?
TDP1 inh: 0%; BLM helicase inh: -10%; APE1 inh: 3%; GCN5L2 inh-1: 14µM*; RECQ1 helicase: 1%; LMNA splice mod: -17%; GCN5L2 inh-2: inconclusive

What do the screens show for `O=C(C1=NN(c2ccccc2)C2C(=O)N(c3cccc(Cl)c3)C(=O)C12)c1ccccc1` (configuration not stated)?
TDP1 inh: inconclusive; BLM helicase inh: -2%; APE1 inh: -4%; GCN5L2 inh-1: 25µM*; RECQ1 helicase: -4%; LMNA splice mod: -9%; GCN5L2 inh-2: 36*

How did N#Cc1c(-c2cccs2)nc(SCc2ccc(Cl)cc2)[nH]c1=O do in these assays?
TDP1 inh: -9%; BLM helicase inh: 28µM*; APE1 inh: -15%; GCN5L2 inh-1: 25µM*; RECQ1 helicase: 20%; GCN5L2 inh-2: 29*

What do the screens show for `O=C1/C(=C/c2ccco2)SC(=S)N1C1CCS(=O)(=O)C1` (configuration not stated)?
TDP1 inh: -5%; BLM helicase inh: -3%; APE1 inh: 0%; GCN5L2 inh-1: inconclusive; RECQ1 helicase: -1%; LMNA splice mod: inconclusive

What do the screens show for `CCOC(=O)C1CCCN(C(=O)c2cc(-c3ccco3)nc3ccccc23)C1` (configuration not stated)?
APE1 inh: 8.4µM*; GCN5L2 inh-1: 28µM*; GCN5L2 inh-2: 18*

Results for N#C/C(=C\c1cccs1)C(=O)c1ccccc1Cl ?
TDP1 inh: 6%; BLM helicase inh: -5%; APE1 inh: -1%; GCN5L2 inh-1: inconclusive; RECQ1 helicase: inactive; GCN5L2 inh-2: inconclusive

What do the screens show for `CC(=O)Nc1ccc(C2=NN(c3ccccc3)C(c3ccccc3)C2)cc1` (configuration not stated)?
BLM helicase inh: -4%; APE1 inh: -19%; GCN5L2 inh-1: inconclusive; GCN5L2 inh-2: 36*

What do the screens show for `CC(=O)n1cc(C(C[N+](=O)[O-])SCCN)c2ccccc21` (configuration not stated)?
TDP1 inh: 11%; BLM helicase inh: 0%; APE1 inh: -6%; GCN5L2 inh-1: 25µM*; RECQ1 helicase: 0%; LMNA splice mod: 77%; GCN5L2 inh-2: 36*

What do the screens show for `O=C(O)c1ccc(N2N=C(c3ccccc3)CC2c2ccccc2)cc1` (configuration not stated)?
BLM helicase inh: 0%; APE1 inh: -6%; GCN5L2 inh-1: 16µM*; GCN5L2 inh-2: 14*
